The panel holds about 83,000 compounds, 20% with a hit somewhere; the sample as a whole holds those more often.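 How to read the values: 0–100, growth inhibition (40 = 60% inhibited); 0, no net growth; -100 to 0, cell death (-40 = 40% of starting cells died; -100 = all dead).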 The source made the active and inactive calls.
Each compound was assayed on NCI/ADR-RES ovarian (assay: NCI-60 one-dose screen, 48 h (100 = growth as untreated, 0 = no growth, -100 = all killed)). Conditions: 10 µM unless noted.
Protocol: Growth inhibition of the NCI/ADR-RES human […] tumor cell line is measured as a screen for anti-cancer activity. Cells are grown in 96 well plates and exposed to the test compound for 48 hours. Compounds are tested at a single concentration, which is 10^-5 M for most compounds. The reported endpoint is percent growth (GI% or GIPRCNT), where numbers from 0 - 100% represent growth inhibition, and numbers from -100% - 0 represent cell death. For example, a value of 40 represents 60% growth inhibition. A value of 0 means no net growth occurred over the course of the experiment. A value of -40 indicates 40% of cells at the beginning of the experiment died by the end of the experiment. A value of -100 means all cells are dead at the end of the experiment.
NCI-60 Human Tumor Cell Lines Screen was performed using the standard one-dose NCI protocol, which is described in more detail at https://dtp.cancer.gov/discovery_development/nci-60/default.htm.
Compounds with GIPRCNT values below 10 were considered active. Activity score was based on GIPRCNT using the following formula: […]
Score is 0 for GIPRCNT values of 100 or above, 50 for GIPRCNT values of 0, and 100 for GIPRCNT values of -100.
For `COc1ccc2c(c1)/C(=C1\S/C(=N/c3nnc(C)s3)NC1=O)C(=O)N2Cc1ccc(Cl)cc1`, the growth was 32% (inactive). In the case of `NCCN1CCNCC1`, the growth is reported as 102% (inactive). In the case of `Nc1ccc(C2=NN(C(=O)c3cc(-c4ccc(Cl)cc4)nc4ccccc34)C(c3ccc(Cl)cc3)C2)cc1` (stereo not given), the growth is reported as 12.4% (inactive). For `Nc1cccc(C(=O)Nc2ccc3c(O)c(N=Nc4ccc(N=Nc5ccc(S(=O)(=O)O)cc5)cc4)c(S(=O)(=O)O)cc3c2)c1`, the growth was 112% (inactive). With `C=C(C)[C@@H]1CC[C@]2(C(=O)NCCCO)CC[C@]3(C)[C@H](CC[C@@H]4[C@@]5(C)CCCNC(C)(C)[C@@H]5CC[C@]43C)[C@@H]12` the growth was 82.7% (inactive). For `COC1=CC=CC2(OC)C3(O)CCCc4cccc(c43)N3C(=O)COC132` (stereo not given), the growth was 101% (inactive). With `COc1cc(-c2csc(NC(=O)Nc3ccc(Cl)cc3)n2)cc(OC)c1OC` the growth was 7% (active). In the case of `CSc1cccc(NC(=O)Nc2nc3c(C)cccc3s2)c1`, the growth is reported as 91.5% (inactive). `O=C(CN1N=C(c2ccc(F)cc2)CCC1=O)Nc1nccs1` was tested, and the growth was 109% (inactive). With `COc1cc([C@H](C)c2ccc3ccccc3c2)cc(OC)c1OC` the growth was 17.9% (inactive). For `O=C(/C(=C/c1ccc([N+](=O)[O-])cc1)SCc1ccccc1)c1ccc(Cl)cc1`, the growth was 62% (inactive). For `CCCS(=O)(=O)Nc1ccc(F)c(C(=O)c2c[nH]c3ncc(-c4ccc(OCCCC5CCCCN5)nc4)cc23)c1F` (stereo not given), the growth was 100% (inactive). For `COc1ccc(Cc2nc(C#N)c(N3CCN(c4ccc(F)cc4)CC3)o2)cc1`, the growth was 95.3% (inactive). In the case of `CC(C)CSc1nc(Nc2ccccc2)c(C#N)c(-c2ccc(F)cc2)n1`, the growth is reported as 41.1% (inactive). In the case of `O=C(NC[C@H](O)CN1CCc2ccccc2C1)c1cc(NC2COC2)ncn1`, the growth is reported as 98.4% (inactive). For `CNc1cccc2c1C(=O)c1cccc(N)c1C2=O`, the growth was 85% (inactive). For `Nc1ccc(C2=NN(C(=O)c3cc(-c4ccc(Cl)cc4)nc4ccccc34)C(c3ccccc3)C2)cc1` (stereo not given), the growth was 12.7% (inactive). In the case of `NC(=O)c1ccc(C2C3=C(CCCC3=O)OC3=C2C(=O)c2ccccc2C3=O)cc1` (stereo not given), the growth is reported as 79.8% (inactive). With `N#Cc1c(-c2ccc(F)cc2)c(C#N)c2c(C#N)c(N)nn2c1N` the growth was 99.9% (inactive). For `Cc1cccc2nc3c(n12)C(=O)C(=O)c1ccccc1-3`, the growth was 50.3% (inactive). In the case of `[2H]c1nc(Nc2ncc3cc(C(=O)N(C)C)n(C4CCCC4)c3n2)c([2H])c([2H])c1N1C([2H])([2H])C([2H])([2H])NC([2H])([2H])C1([2H])[2H]`, the growth is reported as 106% (inactive). In the case of `COc1ccc2nc(-c3ccc(OC)c(OC)c3)cc(-c3nnc(SCC(=O)Nc4ccc(C(C)=O)cc4)o3)c2c1`, the growth is reported as 108% (inactive). In the case of `Nc1c(C(=O)Nc2ccccn2)sc2nc3c(cc12)CCCC3`, the growth is reported as 28.2% (inactive). For `C=CCn1c(SCC(=O)Nc2ccc(C(=O)/C=C/c3cc(OC)c(OC)c(OC)c3)cc2)nnc1-c1ccc(Cl)cc1`, the growth was 41.3% (inactive). In the case of `Cc1cc(Cl)cc(CN(Cc2ccccc2)Cc2c(O)ccc3ccccc23)c1O`, the growth is reported as 96.5% (inactive). For `C#C[C@@]1(O)[C@@H](CO)O[C@@H](n2cc(Cl)c3c(N)ncnc32)[C@@H]1O`, the growth was -1.89% (active). In the case of `C=C(C)[C@@H]1CC[C@]2(C(=O)OCCCC[P+](c3ccccc3)(c3ccccc3)c3ccccc3)CC[C@]3(C)[C@H](CC[C@@H]4[C@@]5(C)CC[C@H](OC(=O)C(Cl)Cl)C(C)(C)[C@@H]5CC[C@]43C)[C@@H]12`, the growth is reported as 52.7% (inactive). In the case of `C=C1C(=O)O[C@H]2[C@H]1CC/C(C=Nc1c(N)cc(F)cc1Br)=C\CC[C@@]1(C)O[C@@H]21`, the growth is reported as 109% (inactive). In the case of `Nc1c(C(=O)Nc2cccc3ccccc23)sc2nc3c(cc12)COCC3`, the growth is reported as 26.8% (inactive). With `COc1cc(C2=NN(C(C)=O)C(c3cccc(Nc4ccnc5cc(C(F)(F)F)ccc45)c3)C2)cc(OC)c1OC` (stereo not given) the growth was 53% (inactive). In the case of `CCCCc1n(Cc2ccc3ccccc3c2)c2ccccc2[n+]1Cc1ccc2ccccc2c1`, the growth is reported as 63.2% (inactive). For `NS(=O)(=O)c1ccc(-n2ncc(NC(=O)Nc3ccc(S(=O)(=O)Nc4nccs4)cc3)c2-c2ccccc2)cc1`, the growth was 105% (inactive). With `CCSc1nc(Cl)c(C#N)c(-c2ccc(F)cc2)n1` the growth was 102% (inactive). `O=C1CS/C(=N/c2nnc(-c3ccc(O)cc3)s2)N1` was tested, and the growth was 99.3% (inactive). `CCSc1ccc(C2C(Br)C(=O)N2c2cc(OC)c(OC)c(OC)c2)cc1` (stereo not given) was tested, and the growth was 14% (inactive). For `C=C1C(=O)O[C@H]2[C@H]1CC/C(COC(=O)CCCCC(=O)OC/C1=C/CC[C@@]3(C)O[C@H]3[C@H]3OC(=O)C(=C)[C@@H]3CC1)=C\CC[C@@]1(C)O[C@@H]21`, the growth was 87.5% (inactive). With `COc1ccc(-n2nc(C(=O)NCC(=O)O)nc2-c2ccccc2)cc1` the growth was 118% (inactive). With `CCCCCCN1C(=O)CN=C1Nc1ccc2cc3ccc(NC4=NCC(=O)N4CCCCCC)cc3nc2c1` the growth was 81.3% (inactive). `Cc1c(O)c(=O)ccn1-c1nc2ccccc2s1` was tested, and the growth was 57.1% (inactive). For `C=C1C(=O)O[C@H]2[C@H]1CC/C(COC(=O)N1CCC[C@H]1C(=O)Nc1ccc(OC)c(C(N)=O)c1O)=C\CC[C@@]1(C)O[C@@H]21`, the growth was 106% (inactive).

— PubChem BioAssay (NCI)
